This passage reports outcome and AC50 results from PubChem BioAssay (EPA / NIEHS).

Assay [1] can be described thus: ATG_CRE_CIS: Attagene CIS-FACTORIAL HepG2 Assay for human cAMP Responsive Element (CRE) binding protein 3 (AID 2282926). The conditions noted are these: HepG2 CRE cis-reporter, Attagene multiplexed mRNA; actives raise or lower the signal. The procedure, abridged: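 Liver-derived HepG2, transfected with a CRE-containing reporter panel, exposed 24 h; transcript levels sized and quantified by capillary electrophoresis of labelled amplicons; signal changes either way referenced to vehicle.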

For assay [2], the target named is CCAAT/enhancer-binding protein beta (Homo sapiens) (UniProt P17676). As to the kind of experiment: ATG_C_EBP_CIS: Attagene CIS-FACTORIAL HepG2 Assay for human CCAAT/Enhancer Binding Protein (C/EBP) beta (AID 2282927). Conditions: HepG2 Attagene cis-factorial transcription factor reporter; actives raise or lower the signal. An outline of the steps: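 Following a 24 h incubation with test chemical, transfected HepG2 cells yielded RNA whose reporter transcripts were quantified by RT-PCR and fluorescent capillary electrophoresis, with DMSO serving as baseline for bidirectional fitting.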

Assay [3] in a line: ATG_AP_1_CIS: Attagene CIS-FACTORIAL HepG2 Assay for human Activator Protein 1 (AP-1) (AID 2282931). Conditions: HepG2 Attagene cis-factorial AP-1 reporter mRNA; actives raise or lower the signal. The procedure, abridged: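 After 24 h incubation with test chemical, RNA from transfected HepG2 cells was reverse-transcribed, amplified, fluorescently labelled and digested before capillary electrophoresis. Reporters were driven by cis-regulatory promoters; activity fitted bidirectionally versus DMSO.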

Assay [4] can be described thus: ATG_BRE_CIS: Attagene CIS-FACTORIAL HepG2 Assay for human Bone Morphogenetic Protein (BMP) Response Element (BRE) (AID 2282933). Conditions: HepG2 BMP response element reporter, Attagene transcription factor profiling; actives raise or lower the signal. The procedure, abridged:
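HepG2 cells transiently transfected with CIS reporter units (endogenous TF activity, BMP response element), dosed 24 h. Reporter mRNA quantified by RT-PCR, fluorescent labelling and capillary electrophoresis; bidirectional fit vs DMSO baseline.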

Assay [5] is described as follows: ATG_E_Box_CIS: Attagene CIS-FACTORIAL HepG2 Assay for human Enhancer Box (E-box) (AID 2282936). The conditions noted are these: HepG2 E-box cis-reporter transcription, actives raise or lower the signal. An outline of the steps:
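Endogenous transcription factor activity was sensed in human HepG2 liver cells through transfected cis-promoter reporter units. After 24 h of dosing, total RNA was reverse-transcribed and reporter cDNA resolved by capillary electrophoresis.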

A short description of assay [6]: ATG_M_19_CIS: Attagene CIS-FACTORIAL HepG2 Assay for M19 Transcription Factor (Internal Marker) (AID 2282939). Conditions: HepG2 Attagene CIS-FACTORIAL M19 internal marker reporter; actives raise or lower the signal. The procedure, abridged: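 HepG2 cells transiently transfected with cis-regulated multiplexed reporter units, dosed 24 h. Reporter mRNA quantified by RT-PCR and capillary electrophoresis; internal background marker fitted bidirectionally versus DMSO.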

Assay [7] is described as follows: ATG_GLI_CIS: Attagene CIS-FACTORIAL HepG2 Assay for human Zinc Finger Protein GLI1 (AID 2282945). Conditions: HepG2, Attagene cis-factorial reporter mRNA, GLI element; actives raise or lower the signal. The procedure, abridged: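 HepG2 cells transiently transfected with cis-promoter multiplexed reporter units report endogenous transcription factor activity. After 24 h chemical exposure, reporter mRNA was quantified by RT-PCR, 6-FAM labelling, HpaI digestion and capillary electrophoresis, with bidirectional fitting against DMSO.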

Assay [8] is described as follows: ATG_M_06_CIS: Attagene CIS-FACTORIAL HepG2 Assay for M06 Transcription Factor (Internal Marker) (AID 2282950). Conditions: HepG2 Attagene CIS-FACTORIAL M06 internal marker reporter; actives raise or lower the signal. An outline of the steps:
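Internal background marker within multiplexed cis-reporter HepG2 system. Cells transiently transfected, dosed 24 h; reporter mRNA measured by RT-PCR, HpaI digestion and capillary electrophoresis. Bidirectional fit relative to DMSO.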

Assay [9] addresses Hypoxia-inducible factor 1-alpha (Homo sapiens) (UniProt Q16665). Nature of the assay: ATG_HIF1a_CIS: Attagene CIS-FACTORIAL HepG2 Assay for human Hypoxia Inducible Factor 1 (HIF1A) (AID 2282951). The conditions noted are these: HepG2 Attagene cis-factorial HIF1a reporter transcription; actives raise or lower the signal. The procedure, abridged:
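Endogenous-TF cis reporter readout, human HepG2 cells, 24 h incubation; mRNA detected via RT-PCR and capillary electrophoresis fluorescence; DMSO-normalised bidirectional fitting.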

Assay [10] concerns the target Hepatocyte nuclear factor 6 (Homo sapiens) (UniProt Q9UBC0). As to the kind of experiment: ATG_HNF6_CIS: Attagene CIS-FACTORIAL HepG2 Assay for human Hepatocyte Nuclear Factor 6 (HNF6) (AID 2282952). The conditions noted are these: HepG2 Attagene cis-factorial HNF6 reporter transcription; actives raise or lower the signal. The procedure, abridged: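 Twenty-four-hour chemical treatment of reporter-transfected HepG2 cells precedes RNA isolation, DNase-treated reverse transcription and PCR of reporter sequences. Labelled fragments are sized by capillary electrophoresis and fitted bidirectionally versus DMSO.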

In assay [11] the target is Heat shock factor protein 1 (Homo sapiens) (UniProt Q00613). As to the kind of experiment: ATG_HSE_CIS: Attagene CIS-FACTORIAL HepG2 Assay for human Heat Shock Transcription Factor 1 (HSE) (AID 2282953). The conditions noted are these: HepG2 HSE cis-reporter, Attagene RNA transcription; actives raise or lower the signal. The procedure, abridged: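 HepG2 cells transfected with cis-promoter reporter units sensing endogenous transcription factor activity; reporter mRNA quantified 24 h post-dose by RT-PCR and capillary electrophoresis of 6-FAM-labelled products. Bidirectional fitting against DMSO.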

Assay [12] can be described thus: ATG_VDRE_CIS: Attagene CIS-FACTORIAL HepG2 Assay for human Vitamin D Receptor Element (VDRE) (AID 2282968). Conditions: HepG2 VDRE cis-reporter transcription, actives raise or lower the signal. The procedure, abridged: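 Steps: transfect HepG2 with multiple reporter transcription units; dose chemicals 24 h; isolate RNA; RT-PCR; label with 6-FAM primer extension; HpaI digest; capillary electrophoresis. Curves fitted both directions against DMSO.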

Assay [13] deals with X-box-binding protein 1 (Homo sapiens) (UniProt P17861). Nature of the assay: ATG_Xbp1_CIS: Attagene CIS-FACTORIAL HepG2 Assay for human X-box Binding Protein 1 (XBP1) (AID 2282972). Conditions: HepG2 XBP1 cis-element reporter, Attagene multiplex; actives raise or lower the signal. The procedure, abridged: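 Changes in reporter transcript abundance, read by RT-PCR and capillary electrophoresis, reflect endogenous transcription factor activity. Transfected HepG2 cells received compound for 24 hours; DMSO defined baseline for bidirectional analysis.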

For assay [14], the target named is Nuclear respiratory factor 1 (Homo sapiens) (UniProt Q16656). Nature of the assay: ATG_NRF1_CIS: Attagene CIS-FACTORIAL HepG2 Assay for human Nuclear Respiratory Factor 1 (NRF1) Orphan Gene (AID 2282987). The conditions noted are these: HepG2 NRF1 cis-element reporter, Attagene multiplex; actives raise or lower the signal. An outline of the steps: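 Endogenous factor activity was captured via cis-element-driven reporter transcripts in HepG2 cells. Following 24 h chemical treatment, transcripts were quantified by RT-PCR and capillary electrophoresis.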

In assay [15] the target is Myc proto-oncogene protein (Homo sapiens) (UniProt P01106). As to the kind of experiment: ATG_Myc_CIS: Attagene CIS-FACTORIAL HepG2 Assay for human Myelocytomatosis (Myc) Proto-Oncogene Transcription Factor (AID 2282990). The conditions noted are these: HepG2, Attagene cis-reporter transcription factor activity; actives raise or lower the signal. An outline of the steps: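 Multiplexed cis-reporter transcription in HepG2 cells after 24 h chemical treatment. Reporter mRNA measured by RT-PCR and capillary electrophoresis fluorescence; activity fitted bidirectionally against DMSO control.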

Assay [16] is described as follows: ATG_NRF2_ARE_CIS: Attagene CIS-FACTORIAL HepG2 Assay for human Nuclear Factor Erythroid 2 Related Factor 2 (NFR2) response to Antioxidant Response Elements (ARE) (AID 2282992). Conditions: HepG2 Attagene ARE/NRF2 reporter, transcription factor activity; actives raise or lower the signal. The procedure, abridged:
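Using transiently transfected HepG2 cells exposed for 24 h, reporter mRNA levels were determined by RT-PCR with fluorescent primer extension and capillary electrophoresis, analysed for gain or loss of signal against DMSO.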

The nature of assay [17]: ATG_Oct_MLP_CIS: Attagene CIS-FACTORIAL HepG2 Assay for human Octamer-Binding Transcription Factor (Oct) (AID 2282993). The conditions noted are these: HepG2 Attagene cis-factorial Oct reporter, mRNA; actives raise or lower the signal. The procedure, abridged:
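HepG2 cells transiently transfected with cis-element-driven reporter transcription units (endogenous TF activity); 24 h compound exposure. Reporter mRNA quantified by RT-PCR, 6-FAM labelling, HpaI digestion and capillary electrophoresis; bidirectional fit versus DMSO baseline.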

The target in assay [18] is Cellular tumor antigen p53 (Homo sapiens) (UniProt P04637). As to the kind of experiment: ATG_p53_CIS: Attagene CIS-FACTORIAL HepG2 Assay for human p53 Transcription Factor (AID 2282994). Conditions: HepG2 p53 cis-element reporter, Attagene mRNA; actives raise or lower the signal. An outline of the steps:
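In HepG2 cells, reporter transcription units under cis-regulatory promoters were transiently introduced. Following 24 h treatment, RNA was processed to labelled, digested cDNA fragments read by capillary electrophoresis; fitting was bidirectional versus DMSO.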

The target of assay [19] is Aryl hydrocarbon receptor (Homo sapiens) (UniProt P35869). As to the kind of experiment: ATG_Ahr_CIS: Attagene CIS-FACTORIAL HepG2 Assay for human Aryl Hydrocarbon Receptor (Ahr) (AID 2282930). The conditions noted are these: HepG2 AhR cis-factorial reporter transcription; actives raise or lower the signal. An outline of the steps: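 Values derive from bidirectional fitting against DMSO negative control. Underlying signal: cis-element reporter mRNA in transiently transfected HepG2, harvested 24 h post-dose and measured by RT-PCR plus capillary electrophoresis.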

The nature of assay [20]: ATG_TA_CIS: Attagene CIS-FACTORIAL HepG2 Assay for human TA Basal Promoter (AID 2282964). The conditions noted are these: HepG2 Attagene CIS-factorial TA basal promoter reporter; actives raise or lower the signal. The procedure, abridged: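 HepG2 cells transiently transfected with multiple reporter units under cis promoter elements, reporting endogenous transcription factor activity; this endpoint tracks the TA basal promoter as background control. Reporter mRNA after 24 h dosing measured by RT-PCR/capillary electrophoresis; bidirectional fits versus DMSO.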

The source made the active and inactive calls. Rule for the calls: active = hit-call score of the fitted dose curve at least 0.9, where 1 is the maximum; inactive = score below 0.9.

Chain of Nuclear respiratory factor 1 (Homo sapiens) (Q16656 whole entry, looked up): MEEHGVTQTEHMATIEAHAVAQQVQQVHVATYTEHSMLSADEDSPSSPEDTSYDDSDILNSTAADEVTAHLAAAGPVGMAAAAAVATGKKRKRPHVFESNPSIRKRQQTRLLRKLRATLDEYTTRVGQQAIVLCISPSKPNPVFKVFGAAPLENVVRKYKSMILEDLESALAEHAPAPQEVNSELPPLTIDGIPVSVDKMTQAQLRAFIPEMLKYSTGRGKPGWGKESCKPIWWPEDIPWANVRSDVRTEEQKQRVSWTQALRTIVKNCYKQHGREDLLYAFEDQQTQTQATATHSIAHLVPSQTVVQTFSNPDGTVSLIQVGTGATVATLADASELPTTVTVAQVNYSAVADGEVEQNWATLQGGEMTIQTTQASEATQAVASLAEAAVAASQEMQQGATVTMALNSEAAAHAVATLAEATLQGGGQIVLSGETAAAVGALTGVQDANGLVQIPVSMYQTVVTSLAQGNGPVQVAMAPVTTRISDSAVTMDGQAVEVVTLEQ
Chain of Heat shock factor protein 1 (Homo sapiens) (Q00613 whole entry, looked up): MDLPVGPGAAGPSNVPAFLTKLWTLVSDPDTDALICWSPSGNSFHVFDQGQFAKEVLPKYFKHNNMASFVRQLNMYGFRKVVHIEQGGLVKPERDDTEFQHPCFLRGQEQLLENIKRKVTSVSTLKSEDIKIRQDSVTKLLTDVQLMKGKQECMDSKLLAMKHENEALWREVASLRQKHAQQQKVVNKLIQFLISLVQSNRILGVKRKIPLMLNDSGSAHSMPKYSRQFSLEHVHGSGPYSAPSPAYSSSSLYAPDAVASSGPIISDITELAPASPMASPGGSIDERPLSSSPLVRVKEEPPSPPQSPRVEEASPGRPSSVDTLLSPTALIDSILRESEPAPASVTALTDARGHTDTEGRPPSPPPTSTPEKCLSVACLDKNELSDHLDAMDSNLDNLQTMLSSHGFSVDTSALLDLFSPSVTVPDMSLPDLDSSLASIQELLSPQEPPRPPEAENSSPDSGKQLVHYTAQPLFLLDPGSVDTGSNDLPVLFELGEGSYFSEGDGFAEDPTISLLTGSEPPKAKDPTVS
Chain of Hepatocyte nuclear factor 6 (Homo sapiens) (Q9UBC0 whole entry, looked up, the tested form may be a part): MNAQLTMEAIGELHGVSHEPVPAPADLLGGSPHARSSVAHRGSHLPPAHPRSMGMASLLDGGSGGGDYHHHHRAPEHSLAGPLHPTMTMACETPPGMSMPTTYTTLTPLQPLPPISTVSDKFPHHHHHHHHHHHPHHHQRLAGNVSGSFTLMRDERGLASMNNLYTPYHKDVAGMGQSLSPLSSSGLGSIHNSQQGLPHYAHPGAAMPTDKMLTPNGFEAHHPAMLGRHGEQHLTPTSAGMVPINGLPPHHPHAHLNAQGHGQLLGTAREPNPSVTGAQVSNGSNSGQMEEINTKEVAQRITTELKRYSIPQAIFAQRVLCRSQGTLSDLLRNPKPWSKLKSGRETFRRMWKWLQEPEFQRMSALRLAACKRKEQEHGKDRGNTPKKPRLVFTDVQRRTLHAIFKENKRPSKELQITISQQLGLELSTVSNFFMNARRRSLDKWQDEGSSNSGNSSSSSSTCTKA
Chain of Myc proto-oncogene protein (Homo sapiens) (P01106 whole entry, looked up): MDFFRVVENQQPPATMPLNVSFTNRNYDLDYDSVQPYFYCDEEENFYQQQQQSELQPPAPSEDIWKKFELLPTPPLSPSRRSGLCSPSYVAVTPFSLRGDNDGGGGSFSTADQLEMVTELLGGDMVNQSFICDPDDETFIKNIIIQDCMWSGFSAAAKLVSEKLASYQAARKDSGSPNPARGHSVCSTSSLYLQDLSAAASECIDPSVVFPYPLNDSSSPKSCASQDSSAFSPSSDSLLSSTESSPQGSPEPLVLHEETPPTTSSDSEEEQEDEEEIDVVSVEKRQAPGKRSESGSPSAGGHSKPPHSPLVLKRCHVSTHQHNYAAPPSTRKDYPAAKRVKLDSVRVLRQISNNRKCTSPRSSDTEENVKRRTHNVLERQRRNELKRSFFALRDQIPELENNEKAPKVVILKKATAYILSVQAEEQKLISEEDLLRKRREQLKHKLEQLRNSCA
Chain of X-box-binding protein 1 (Homo sapiens) (P17861 whole entry, looked up): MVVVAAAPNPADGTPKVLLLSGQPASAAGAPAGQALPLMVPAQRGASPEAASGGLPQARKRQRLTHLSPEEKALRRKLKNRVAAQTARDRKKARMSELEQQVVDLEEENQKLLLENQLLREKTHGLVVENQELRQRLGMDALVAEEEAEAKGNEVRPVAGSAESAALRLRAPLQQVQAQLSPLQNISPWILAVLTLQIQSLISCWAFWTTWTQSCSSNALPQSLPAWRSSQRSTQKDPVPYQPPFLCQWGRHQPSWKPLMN
Chain of Cellular tumor antigen p53 (Homo sapiens) (P04637 whole entry, looked up, the tested form may be a part): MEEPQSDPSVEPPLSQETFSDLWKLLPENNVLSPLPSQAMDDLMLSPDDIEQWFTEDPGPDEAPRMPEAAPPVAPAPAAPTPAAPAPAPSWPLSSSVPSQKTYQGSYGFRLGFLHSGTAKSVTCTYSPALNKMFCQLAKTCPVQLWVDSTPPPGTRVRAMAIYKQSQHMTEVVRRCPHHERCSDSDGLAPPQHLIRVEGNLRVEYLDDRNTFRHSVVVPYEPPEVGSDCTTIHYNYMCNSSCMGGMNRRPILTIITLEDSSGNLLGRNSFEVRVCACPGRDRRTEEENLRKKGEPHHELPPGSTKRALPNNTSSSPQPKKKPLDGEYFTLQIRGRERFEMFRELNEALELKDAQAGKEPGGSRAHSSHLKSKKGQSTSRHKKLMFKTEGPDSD
Chain of CCAAT/enhancer-binding protein beta (Homo sapiens) (P17676 whole entry, looked up): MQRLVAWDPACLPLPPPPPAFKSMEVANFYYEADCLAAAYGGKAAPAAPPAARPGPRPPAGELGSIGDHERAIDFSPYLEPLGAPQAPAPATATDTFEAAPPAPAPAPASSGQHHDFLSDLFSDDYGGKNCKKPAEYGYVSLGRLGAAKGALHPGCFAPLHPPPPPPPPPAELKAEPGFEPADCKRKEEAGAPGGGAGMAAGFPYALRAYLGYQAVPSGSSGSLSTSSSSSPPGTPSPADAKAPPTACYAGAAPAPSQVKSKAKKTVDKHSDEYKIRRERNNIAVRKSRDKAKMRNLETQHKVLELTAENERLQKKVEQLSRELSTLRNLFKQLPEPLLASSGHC
Chain of Hypoxia-inducible factor 1-alpha (Homo sapiens) (Q16665 whole entry, looked up): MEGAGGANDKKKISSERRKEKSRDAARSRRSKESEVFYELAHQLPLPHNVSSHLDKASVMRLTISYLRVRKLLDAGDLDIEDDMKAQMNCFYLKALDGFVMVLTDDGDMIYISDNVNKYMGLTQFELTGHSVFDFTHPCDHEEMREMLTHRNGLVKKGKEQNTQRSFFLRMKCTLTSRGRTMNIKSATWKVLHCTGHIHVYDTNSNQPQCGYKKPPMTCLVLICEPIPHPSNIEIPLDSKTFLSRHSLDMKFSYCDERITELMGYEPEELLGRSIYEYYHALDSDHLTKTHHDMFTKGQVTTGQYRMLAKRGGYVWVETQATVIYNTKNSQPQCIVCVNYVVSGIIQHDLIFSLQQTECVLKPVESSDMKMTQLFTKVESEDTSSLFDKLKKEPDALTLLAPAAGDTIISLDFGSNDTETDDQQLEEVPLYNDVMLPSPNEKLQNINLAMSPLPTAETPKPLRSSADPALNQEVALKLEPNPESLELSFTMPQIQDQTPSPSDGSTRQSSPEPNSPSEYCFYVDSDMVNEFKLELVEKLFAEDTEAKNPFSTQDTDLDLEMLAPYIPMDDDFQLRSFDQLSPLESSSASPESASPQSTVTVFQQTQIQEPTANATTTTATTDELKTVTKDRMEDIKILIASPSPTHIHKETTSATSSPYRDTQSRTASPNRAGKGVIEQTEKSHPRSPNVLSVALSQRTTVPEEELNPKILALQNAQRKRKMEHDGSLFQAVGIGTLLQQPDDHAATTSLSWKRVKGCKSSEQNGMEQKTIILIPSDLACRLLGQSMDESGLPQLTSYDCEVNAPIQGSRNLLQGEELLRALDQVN
Chain of Aryl hydrocarbon receptor (Homo sapiens) (P35869 whole entry, looked up): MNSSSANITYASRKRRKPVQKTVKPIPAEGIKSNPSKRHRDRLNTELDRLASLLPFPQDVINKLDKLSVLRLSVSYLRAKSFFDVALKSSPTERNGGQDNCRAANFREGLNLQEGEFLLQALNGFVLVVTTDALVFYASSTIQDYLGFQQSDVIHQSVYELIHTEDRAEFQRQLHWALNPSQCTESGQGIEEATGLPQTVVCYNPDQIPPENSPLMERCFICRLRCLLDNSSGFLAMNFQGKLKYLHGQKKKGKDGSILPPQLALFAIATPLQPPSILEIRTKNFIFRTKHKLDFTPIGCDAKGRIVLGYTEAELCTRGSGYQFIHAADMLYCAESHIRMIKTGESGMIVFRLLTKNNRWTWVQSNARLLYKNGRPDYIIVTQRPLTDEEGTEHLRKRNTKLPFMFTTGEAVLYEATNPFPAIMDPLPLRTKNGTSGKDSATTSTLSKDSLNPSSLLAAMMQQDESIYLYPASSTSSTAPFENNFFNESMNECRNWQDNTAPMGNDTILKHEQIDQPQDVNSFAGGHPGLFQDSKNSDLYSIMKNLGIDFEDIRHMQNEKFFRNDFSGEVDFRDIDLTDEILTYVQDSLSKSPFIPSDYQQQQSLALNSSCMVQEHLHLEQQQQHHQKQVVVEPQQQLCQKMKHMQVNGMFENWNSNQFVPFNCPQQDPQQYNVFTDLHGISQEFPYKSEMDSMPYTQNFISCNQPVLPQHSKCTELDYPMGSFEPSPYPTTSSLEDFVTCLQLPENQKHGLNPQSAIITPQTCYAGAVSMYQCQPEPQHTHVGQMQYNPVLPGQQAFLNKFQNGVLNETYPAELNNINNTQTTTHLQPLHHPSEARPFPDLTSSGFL

For the compound `Cl/C=C\CCl`, the result in assay [1], in assay [2], in assay [3], in assay [4], in assay [5] and in assay [6] was inactive. Also, the result in assay [7], in [8], in [9], in assay [10], in assay [11] and in assay [12] was inactive. Besides, the compound was classed as inactive in assay [13], in assay [14], in assay [15], in [16], in [17] and in [18].

Regarding `CCC(Br)(CC)C(=O)NC(N)=O`, the compound was called inactive in assay [1], in [2], in assay [19], in [3], in assay [5] and in assay [6]. Further, the result in [7], in assay [8], in assay [9], in assay [10], in [11] and in [20] was inactive. Besides, the call in assay [12], in assay [13], in assay [14], in assay [15], in assay [16] and in assay [17] was inactive. In assay [18], the compound was classed as inactive.

For `COC(C)(C)CCC[C@H](C)C/C=C/C(C)=C/C(=O)OC(C)C`, the result in assay [1], in assay [2], in assay [19], in [5], in [6] and in assay [9] was inactive. Besides, the compound was called inactive in assay [10], in [20], in assay [13], in assay [14], in assay [15] and in assay [17]. The results for the AC50 in assay [3], in assay [16] and in assay [18] were 112 µM (active), 52.8 µM (active) and 157 µM (active), respectively.

On to `COCC(=O)N(c1c(C)cccc1C)N1CCOC1=O`, for which the call in assay [1], in [2], in assay [3], in assay [4], in assay [5] and in [6] was inactive. The call in [7], in [9], in assay [10], in [11], in [20] and in assay [13] was inactive. Besides, the compound was called inactive in assay [15], in assay [16], in assay [17] and in [18]. Also, the AC50 in assay [12] is 65.9 µM (active).

What is called AC50 is the midpoint of the concentration-response curve, whichever way the signal moves.
